GC-B act: human GC-B receptor activators, primary screen, HEK293 GC-B cells, cGMP TR-FRET, EC30 CNP. Atrial natriuretic peptide receptor 2 (Homo sapiens), P20594. 0% at EC30 CNP, 100% saturating CNP. activation, % at 10 µM. hit rate 0.11% among 370,000. AID 1920062, 2024;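 active means activation at 10 µM reaching about 35% in either raw or pattern-adjusted values, limit read from the data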
Target sequence (P20594 whole entry, looked up): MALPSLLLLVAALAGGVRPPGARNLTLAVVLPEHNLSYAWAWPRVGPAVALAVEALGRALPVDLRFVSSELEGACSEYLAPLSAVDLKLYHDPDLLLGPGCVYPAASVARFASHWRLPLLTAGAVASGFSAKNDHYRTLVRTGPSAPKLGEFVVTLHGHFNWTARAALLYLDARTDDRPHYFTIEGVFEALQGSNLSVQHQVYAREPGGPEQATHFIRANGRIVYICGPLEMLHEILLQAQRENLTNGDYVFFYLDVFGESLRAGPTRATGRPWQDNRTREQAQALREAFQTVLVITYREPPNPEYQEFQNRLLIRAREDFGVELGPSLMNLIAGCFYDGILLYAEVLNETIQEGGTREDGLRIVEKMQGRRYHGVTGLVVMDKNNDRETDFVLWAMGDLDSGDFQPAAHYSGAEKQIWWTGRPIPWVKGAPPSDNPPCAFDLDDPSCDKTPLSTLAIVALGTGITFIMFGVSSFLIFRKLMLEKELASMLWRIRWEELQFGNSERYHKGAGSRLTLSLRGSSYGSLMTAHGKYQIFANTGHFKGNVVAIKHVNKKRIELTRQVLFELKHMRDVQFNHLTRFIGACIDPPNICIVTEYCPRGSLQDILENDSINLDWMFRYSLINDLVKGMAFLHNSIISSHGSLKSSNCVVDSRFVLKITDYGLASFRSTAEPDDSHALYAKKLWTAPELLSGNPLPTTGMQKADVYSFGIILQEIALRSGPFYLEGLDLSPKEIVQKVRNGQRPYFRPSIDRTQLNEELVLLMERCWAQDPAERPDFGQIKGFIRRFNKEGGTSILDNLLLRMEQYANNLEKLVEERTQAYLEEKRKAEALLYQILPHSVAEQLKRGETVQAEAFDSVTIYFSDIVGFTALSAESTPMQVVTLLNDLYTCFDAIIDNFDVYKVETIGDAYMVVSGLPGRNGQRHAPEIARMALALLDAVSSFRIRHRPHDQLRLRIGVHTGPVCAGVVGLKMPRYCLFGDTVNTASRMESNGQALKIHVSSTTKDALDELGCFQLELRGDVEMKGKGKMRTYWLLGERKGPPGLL
ADAM17 inh: ADAM17 inhibitors, primary screen, biochemical, QFRET. Disintegrin and metalloproteinase domain-containing protein 17 (Homo sapiens), P78536. recombinant ADAM17, EDANS/DABCYL FRET peptide cleavage. inhibition, % at 6.95 µM. hit rate 0.83% among 370,000;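 active means inhibition above the mean of compounds lying between control limits plus 3 SD, set per campaign, cut at about 8.5% in these data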;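 further: 0% = DMSO-only wells as the low control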
NPR1 activator: GC-A stimulated cGMP production enhancers – HEK293 GC-A cells, cGMP TR-FRET, EC30 ANP, primary screen; 0% at EC30 ANP, 100% saturating ANP; hit rate 0.14% among 370,000; activation, % at 10 µM; Atrial natriuretic peptide receptor 1 (Homo sapiens), P16066; in the data active means activation above about 40%
ADAM10 inh: human ADAM10 inhibitors, primary screen, biochemical, QFRET, HTS; recombinant ADAM10, EDANS/DABCYL FRET peptide cleavage, 3 h; hit rate 0.62% among 370,000; Disintegrin and metalloproteinase domain-containing protein 10 (Homo sapiens), O14672; inhibition, % at 7 µM;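 active means inhibition above a per-campaign cutoff equal to the mean of compounds falling between control-based bounds plus 3 SD, cut at about 20% in these data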;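 further: 0% = DMSO wells while the 100% control is not disclosed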
ADAM10 counter: ADAM10 inhibitors, counter-screen for ADAM17 exosite inhibitor project, biochemical, FRET, human ADAM10. recombinant ADAM10, EDANS/DABCYL FRET peptide cleavage, 3 h. hit rate 47% among 2,900. inhibition, % at 6.95 µM. shares compounds with ADAM17 inh;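 active means mean inhibition over the triplicate runs exceeds the activity threshold set in the earlier primary screen, cut at about 20% in these data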;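 further: 0% = DMSO wells and 100% = marimastat wells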
ADAM17 confirm: ADAM17 inhibitors, hit retest, confirmation, biochemical, QFRET peptide cleavage. shares compounds with ADAM17 inh. recombinant ADAM17, EDANS/DABCYL QFRET peptide cleavage. inhibition, % at 6.95 µM. hit rate 65% among 2,900. AID 743257, 2014;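 active means mean inhibition across replicates above the hit cutoff set in the primary screen, cut at about 8.5% in these data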;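 further: 0% = DMSO wells and 100% = marimastat wells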
Starred values were filed as active, the others as inactive; · = no result shown. Rows were chosen to be rich in hits. Some 1.3% of all compounds tested hit in one or more screens of this group.

SMILES	GC-B act	ADAM17 inh	NPR1 activator	ADAM10 inh	ADAM10 counter	ADAM17 confirm
C=C(C)CNC(=S)NNC(=O)CCn1c2ccc(Cl)cc2c2cc(Cl)ccc21	-8.2	9.7*	-13.8	18.6	36.9*	23.4*
COc1ccc(NC(=O)C2=CC(c3ccc(OC)cc3)=NS(=O)(=O)N2C)cc1	-2.8	10.2*	-1.4	10.6	17.5	7.2
COc1ccc(C)cc1S(=O)(=O)N(C)CC(=O)Nc1ccc2c(c1)OCO2	-1.4	10.1*	-4.1	13.7	5.1	4.7
O=C(Nc1nc(-c2ccccc2)cs1)c1ccc(S(=O)(=O)N2CCc3ccccc32)cc1	-0.5	9.7*	-0.3	13.0	9.7	9.7*
CN1C(N)=NC(=O)/C1=C\c1ccc(Br)cc1	-3.2	-2.8	8.4	-15.1	·	·
CCOc1cc(/C=C2\SC(=S)N(Nc3ccccc3)C2=O)ccc1O	4.7	9.5*	0.3	17.5	31.1*	14.3*
CCC(C)Cn1cnc2c(Sc3c([N+](=O)[O-])ncn3C)nc(N)nc21 (centres undefined)	7.5	0.0	5.7	-1.2	·	·
Cc1ccccc1OCc1nc(-c2ccc(NC(=O)c3cccs3)cc2)no1	6.4	11.9*	-1.4	5.0	-63.3	-12.3
O=C(CSc1nc2ccc(Cl)cc2[nH]1)Nc1ccc2c(c1)CCC2	-5.2	5.2	-2.5	13.0	·	·
COc1ccc(CC(=O)Nc2ccc3c(c2)OC2(CCCC2)O3)c(OC)c1	-5.7	10.6*	0.1	-3.2	9.5	7.7
CC(C)(C)NC(=O)C(c1ccccn1)N(C(=O)C1CSC(=O)C1)c1cccc(F)c1 (centres undefined)	-1.6	-0.2	-5.3	3.4	·	·
Cc1cccc2cc(C3CC(c4ccco4)=NN3S(=O)(=O)c3ccccc3)c(Cl)nc12 (centres undefined)	-1.7	9.4*	-3.7	9.8	19.8*	12.2*
O=C(CSc1nnc(-c2ccc(O)cc2)n1Cc1ccco1)c1cccs1	-21.3	-0.6	-16.0	3.4	·	·
C[C@@H]1CN([C@@H](C)CO)C(=O)CCCn2nncc2CO[C@H]1CN(C)C(=O)Nc1ccnc(N2CCOCC2)c1	3.4	-2.1	0.0	-6.7	·	·
Cc1ccc(-c2[nH]nc(N)c2N=Nc2ccccc2C)cc1	-3.8	9.7*	-3.9	14.8	25.0*	16.2*
Cc1cc(S(=O)(=O)N2CCC3(CC2)OCCN3S(=O)(=O)c2cccs2)ccc1F	-3.4	12.4*	-3.9	13.2	13.3	9.2*
O=C(CSc1nc2ccccc2c(=O)n1-c1ccccc1F)NC1CCS(=O)(=O)C1 (centres undefined)	-4.0	6.3	-3.6	-20.4	·	·
Cc1ccc(Cn2cc(CN(C(C)(C)C)S(=O)(=O)c3ccccc3Br)nn2)cc1	4.6	4.7	1.5	9.8	·	·
COCCOc1ccc(C(F)(F)F)cc1NC(=O)CN1C(=O)NC(C)(c2ccc3c(c2)OCO3)C1=O (centres undefined)	3.1	11.7*	-6.8	18.1	19.2	12.5*
CCCN=C1N(C)C[C@@H]2[C@@H]3C(=O)N(C)C(=O)[C@@H]3[C@](CC)(C(=O)OC)N12	-1.8	-3.3	4.2	-10.2	·	·
COc1cccc(C(C(=O)NC2CCCC2)N(C(=O)c2ccco2)c2ccc(NC(C)=O)cc2)c1OC (centres undefined)	5.0	2.7	2.1	-5.2	·	·
COc1cccc(NC(=O)C(C)OC(=O)c2n[nH]c3ccccc23)c1 (centres undefined)	0.5	-0.8	-5.7	-2.2	·	·
COC(=O)[C@H]1C[C@H](C(=O)O)[C@@H](C)C1(C)C	-0.6	6.1	1.8	13.7	·	·
O=C(Nc1cccc(Cl)c1)c1cccnn1	0.7	1.4	5.2	-2.1	·	·
COC[C@H]1CCCN1c1cccc2c1S(=O)(=O)N1CC[C@@H](C1)O2	5.4	-6.8	0.0	0.7	·	·
SMILES	GC-B act	ADAM17 inh	NPR1 activator	ADAM10 inh	ADAM10 counter	ADAM17 confirm
Oc1ccc(C[C@H]2CN([C@@H](Cc3ccc(O)cc3)CN3CCC[C@@H]3CN3C(=S)NC[C@@H]3Cc3ccccc3)C(=S)N2CC2CCCCCC2)cc1	2.5	5.5	-2.1	0.7	·	·
CCOC(=O)c1ccc(NC(=S)NCc2ccc(F)cc2)cc1	9.6	12.1*	4.7	18.2	13.7	10.2*
COC(=O)c1ccc(-n2c(C)cc(C(=O)CSc3ccc(NC(C)=O)cc3)c2C)cc1	5.2	9.0*	-0.7	17.7	21.6*	16.5*
COc1ccc(-c2[nH][nH]c(=O)c2NC(=O)c2ccc(C)cc2)cc1	-3.7	-2.9	2.4	-8.6	·	·
Cc1nn(CC(=O)NCCN2CCOCC2)c(=O)c2cc3sccc3n12	0.8	0.0	-2.9	-6.2	·	·
CC1(C(=O)NS(=O)(=O)c2ccccc2Cl)CCN1C(=O)c1ccco1 (centres undefined)	0.5	-2.4	3.1	-10.0	·	·
COc1ccc(COC(=O)C2CCN(S(=O)(=O)c3ccc(OC)c(OC)c3)CC2)cc1	3.2	9.7*	9.9	9.4	29.6*	16.6*
CCCC1(CCC)NC(=O)N(CC(=O)Nc2ccc(Cl)c(S(=O)(=O)N3CCOCC3)c2)C1=O	1.4	15.4*	-0.6	16.1	2.8	1.6
COc1cc(OC)cc(C(=O)OCn2nnc3ccccc3c2=O)c1	-0.6	-5.9	2.9	-11.2	·	·
Cn1nc(C(F)(F)F)c(C(=O)Nc2ccc(F)cc2F)c1Sc1cccc(C(F)(F)F)c1	-5.3	9.8*	-1.7	14.6	10.3	8.4
COC(=O)c1sc(-c2ccc(Cl)cc2)cc1NC(=O)COCC(=O)O	-7.5	-19.2	16.5	-52.8	·	·
CCCOc1ccc(CC(=O)NNC(=S)Nc2ccccc2)cc1Br	3.3	12.4*	0.3	13.1	10.3	8.6
CCN(CC)S(=O)(=O)c1ccc2c(c1)nc(CCC(=O)Nc1ccc3c(c1)OCO3)n2CC	-3.7	8.9*	-2.0	2.5	-1.1	2.6
COc1ccc2c(c1)OC[C@H]1[C@H]2N2C(=O)CN(Cc3ccc(Cl)cc3)C(=O)[C@@]2(C)[C@H]1c1ccccc1	-1.4	9.9*	-3.4	16.0	28.9*	13.3*
O=C(COc1cccc(Cl)c1)NNC(=S)Nc1ccccc1	2.5	9.8*	-0.4	13.4	14.2	9.7*
